Screening data deposited in PubChem by National Center for Advancing Translational Sciences (NCATS).
Compounds with a hit are over-represented: about 7.5% of the library has one in this group of screens.
FLuc modulator: qHTS profiling assay for firefly luciferase inhibitor/activator using purifed enzyme and Km concentrations of substrates (counterscreen for miR-21 project); AID 588342, 2011; purified FLuc, Km substrates, luminescence inhibition; Potency, µM (series often up to 57.5 µM), for the others: at the highest dose activity change, negative = inhibition, most hits filed as inhibitors; 6.9% of 360,000 active;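 further: plate controls were vehicle for no effect and reference inhibitor for full effect; nearly all actives have a fitted effect of over 55% in size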
Target sequence (P08659 whole entry, looked up): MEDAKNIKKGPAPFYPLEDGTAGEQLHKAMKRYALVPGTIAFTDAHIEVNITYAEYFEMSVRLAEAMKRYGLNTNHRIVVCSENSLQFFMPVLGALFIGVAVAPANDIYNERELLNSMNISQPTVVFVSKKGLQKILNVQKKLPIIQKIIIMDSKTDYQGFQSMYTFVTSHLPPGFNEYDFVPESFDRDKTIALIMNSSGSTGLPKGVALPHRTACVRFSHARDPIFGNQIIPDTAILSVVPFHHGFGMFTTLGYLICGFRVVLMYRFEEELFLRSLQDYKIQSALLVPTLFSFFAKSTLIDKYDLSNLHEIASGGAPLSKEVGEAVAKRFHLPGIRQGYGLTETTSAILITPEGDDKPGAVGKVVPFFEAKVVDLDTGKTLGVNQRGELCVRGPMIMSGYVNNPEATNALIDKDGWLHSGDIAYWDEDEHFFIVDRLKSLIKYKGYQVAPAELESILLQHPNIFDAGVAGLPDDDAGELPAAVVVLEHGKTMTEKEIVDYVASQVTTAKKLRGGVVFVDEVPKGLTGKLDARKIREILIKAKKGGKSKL
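Purified P. pyralis luciferase (10nM final) with 10uM D-luciferin and 10uM ATP (Km levels) in 50mM Tris acetate pH 7.5, 10mM Mg acetate, 0.01% Tween-20, 0.05% BSA; qHTS 6-point titration, ~60 µM downward; luminescence read.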
ELG1 genotox: qHTS screen for small molecules that induce genotoxicity in human embryonic kidney (HEK293T) cells expressing luciferase-tagged ELG1; HEK293T ELG1-luciferase reporter, luminescence, 16 h; Potency, µM (highest dose often 46 µM), without a hit: at the highest dose activity change, positive = activation, actives largely listed as activators; 1.3% of 330,000 active; AID 504466, 2011; further: % of control where 0% means no effect; nearly all actives have a fitted effect of over 60% in size
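ELG1-luciferase HEK293T cells, 2,000/well; compound pinned in; 16 hr, 37 °C, 5% CO2; ONE-Glo, 30 min RT; luminescence on CCD imager.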
Rab9 promoter act: qHTS Assay for Rab9 Promoter Activators | 2.8% of 320,000 active | Potency, µM (series often up to 9.22 µM), without a hit: at the top dose activation, negative = inhibition, hits mostly activators | AID 485297, 2010 | Huh7 Rab9 promoter-luciferase reporter, luminescence, 24 h; further: % of control where 0% means no effect; nearly all actives have a fitted effect of over 60% in size
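Rab9 promoter-driven luciferase in stably transfected Huh7 cells; 1500 cells/well rested 2 h, exposed to compound in DMSO for 24 h at 37 °C, 5% CO2. Luminescence read 10 min after adding luciferase reagent at ambient temperature.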
SMN2 splice up: qHTS Assay for Enhancers of SMN2 Splice Variant Expression; AID 1458, 2008; HEK293 SMN2-luciferase splicing reporter, luminescence, 30-36 h; 2.8% of 210,000 active; Potency, µM (top dose mostly 46.1 µM), for the others: at the top dose activity change, positive = activation, hits mostly activators; further: % of control where 0% means no effect; nearly all actives have a fitted effect of over 55% in size
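HEK293 cells carry an SMN2 […]–luciferase reporter in which exon 7 inclusion puts luciferase in frame. Cells were plated 10-12 h before compound addition, then incubated 30-36 h at 37C. ONE-Glo luminescence was read; sodium butyrate at 4.5 mM final served as control.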
NPC1 prom act: qHTS Assay for NPC1 Promoter Activators; Potency, µM (highest dose often 9.22 µM), for the others: top-dose activation, hits mostly activators; Huh7 NPC1 promoter luciferase reporter, 24 h; 2.4% of 320,000 active; AID 485313, 2010; further: % of control where 0% means no effect; nearly all actives have a fitted effect of over 60% in size
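Cells: Huh7 expressing luciferase under the NPC1 promoter, 1500/well. Seeded 2 h, compound added, incubated 24 h at 37 °C. Luciferase reagent, 10 min ambient, then luminescence.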
* marks the source's active call; other numbers are inactive results; ? = inconclusive; / = not tested or not shown; ! = repeats disagree; [ ] = another dose, or the depositor's remark. The call rests on the fitted dose curve; in most records, active means well fitted curve in the direction sought with a large enough effect; inconclusive means small, poorly fitted or top-dose-only effect, or another doubt; inactive means no such curve, though single readings can be large; an effect the other way counts as inactive or inconclusive. Potency means the concentration at half of the fitted maximal effect.

SMILES	FLuc modulator	ELG1 genotox	Rab9 promoter act	SMN2 splice up	NPC1 prom act
O=C(Nc1ccc(N2CCOCC2)cc1)c1ccc(Br)o1	4.3µM*	?	0.28µM*	/	0.45µM*
COc1ccc(/C=C2\CCc3ccccc3C2=O)cc1OC	5.4µM*	17%	4%	-25%	2%
CC(C)c1ccc(NC(=O)COC(=O)C2CCCCC2)cc1	1.2µM*	6%	17%	/	11%
Cc1ccc(S(=O)(=O)Nc2ccc3cn[nH]c3c2)cc1	0%	0%	-2%	/	-1%
Cc1ccc(N=Cc2nc(-c3ccco3)oc2O)cc1	4.3µM*	?	8%	12%	1%
CCc1cc(=O)oc2cc3occ(-c4ccc(OC)c(F)c4)c3cc12	5%	10%	-26%	-65%	-33%
Cc1cc(C)cc(-n2c(C)cc(/C=N/NC(=O)c3ccncc3)c2C)c1	-5%	4%	0%	-13%	-5%
c1ccc(-c2csc(NC3=NCCCCC3)n2)cc1	19µM*	?	?	11µM*	18%
O=C(Nc1cccc(-c2ccc(N3CCCCC3)nn2)c1)c1ccco1	0.38µM*	1.6µM*	2.8µM*	/	4µM*
COc1ccccc1C(=O)COC(=O)c1cc(=O)[nH]c2ccccc12	-8%	?	-1%	/	-2%
C/C(=N\OC(=O)c1ccc(F)cc1)c1nccs1	0.67µM*	-1%	3%	-6%	-4%
Cc1nc2c(C(=O)Nc3ccc(N4CCCC(O)C4)cc3)snc2c(=O)[nH]1 (centres undefined)	3µM*	12%	2%	/	17%
C[N@+]1(CCC(=O)c2ccccc2)CC[C@H]2CC[C@H](C2)C1	/	/	/	-7%[9.22 µM]	/
Nc1nccc(/C=C/c2c(Cl)cccc2Cl)n1	?	-1%	-1%	/	-1%
O=C(CSc1ccc(-c2cccs2)nn1)Nc1cccc(F)c1	24µM*	/	/	/	/
C=CC1=C2C=C(C3CC3)N(C3CCCCC3)C=C2C(=O)C(C)(OC(=O)c2ccco2)C1=O (centres undefined)	/	/	/	8%[9.22 µM]	/
N#CCC(=O)N/N=C/c1cn(Cc2ccc(Cl)c(Cl)c2)c2ccccc12	-1%	10%	-4%	/	-1%
CN=c1scc(C)n1/N=C/c1ccc2c(c1)OCO2	1.3µM*	0.65µM*	0.35µM*	4.5µM*	0.71µM*
CCOC(=O)c1c(NC(=O)CSc2cn(CCNC(=O)c3ccc(OC)c(OC)c3)c3ccccc23)sc2c1CCC2	-2%	/	/	-1%	/
Cc1ccc(C)c(NC(=O)c2cnn(-c3cccc(F)c3)c2C2CCN(C(=O)OC(C)(C)C)CC2)c1	-5%	/	/	/	/
O=C(NN/C(=N/S(=O)(=O)c1ccc(Cl)cc1)c1ccccc1)c1ccc(O)cc1	15µM*	?	0%	22%	6%
CCN(CC)C(=O)COCc1cc(-c2ccc3c(c2)OCO3)on1	?	6%	13%	/	14%
Nc1cc(=O)[nH]c(SCC(=O)Nc2nnc(-c3ccccc3)s2)n1	24µM*	7%	14%	20%	8%
CC(=O)Oc1ccc(/C=C2/C(=O)N(c3ccccc3)N=C2C)cc1	24µM*	1%	2%	/	-3%
Cc1cccc(C)c1N=Nc1c(C)cc(O)cc1C	-2%	?	0%	/	-10%
SMILES	FLuc modulator	ELG1 genotox	Rab9 promoter act	SMN2 splice up	NPC1 prom act
CC(=O)Cn1nnc2sc(-c3ccccc3)cc2c1=O	?	?	?	14µM*	?
CC(=O)Nc1cccc2c1C(=O)N(c1ccccc1OC(C)=O)C2=O	5%	1%	-6%	/	-1%
Cc1ccc(NC(=O)c2cn(-c3cccc(C)n3)cn2)cc1	?	?	3.5µM*	?	2.8µM*
CC(C)CC1NC(=O)N(CC(=O)Nc2cc(F)ccc2F)C1=O (centres undefined)	4%	1%	-2%	/	-2%
Cc1cccc(-c2noc(-c3ccccc3C(=O)NCC3CCCO3)n2)c1 (centres undefined)	11µM*	1%	15%	11%	?
CN1CCN(c2ccc(NC(=O)c3ccc(-c4ccccc4F)o3)cc2)CC1	2.7µM*	?	1µM*	/	3.2µM*
Cc1ccccc1OCC(=O)Nc1ccc(C(=O)OCc2cc(=O)n3c(C)csc3n2)cc1	0%	/	/	/	/
O=C(O)c1cc(=O)[nH]c(=O)[nH]1	/	/	/	8%	/
COc1ccccc1/C=C\C(=O)NCC(=O)N/N=C/c1cccc(OC)c1O	-4%	?	-8%	/	-24%
O=C(CCNS(=O)(=O)c1ccc(Cl)cc1)NCc1cccs1	-1%	-11%	1%	-10%	-7%
C=CCNc1nnc(Cl)c2ccccc12	-2%	0%	-5%	-32%	-1%
O=C(Cn1cc(SCc2cccc(Cl)c2)c2ccccc21)N1CCOCC1	19µM*	9%	?	/	21%
O=c1c2cnn(-c3ccccc3)c2ncn1Cc1cccnc1	-2%	-7%	-7%	-10%	2%
O=C(CCN1C(=O)/C(=C\C=C\c2ccccc2)SC1=S)Nc1cccc(C(=O)O)c1	0.95µM*	?	?	/	3.2µM*
CSc1ccccc1NC(=O)Nc1cccc(Cl)c1	24µM*	1%	13%	19%	11%
Cc1ccc(NC(=O)CN2C(=O)N/C(=C\c3ccco3)C2=O)cc1	/	-1%	/	/	/
O=C(O)c1ccccc1Cl	/	/	/	-15%	/
Nc1c(-c2ccc(Cl)cc2)cnn1-c1cccc(C(F)(F)F)c1	?	7%	?	-11%	?
COc1ccc(S(=O)(=O)c2cc(NS(=O)(=O)c3ccc(Cl)cc3)c(C)c(C)c2O)cc1	?	/	/	-4%	/
O=C(O)C(=Cc1ccnc2ccccc12)C(=O)O	/	/	/	-5%[9.22 µM]	/
CCOC(=O)c1sc(NC(=O)c2ccc3ncsc3c2)nc1C	0.95µM*	2.3µM*	-37%	2.8µM*	-33%
COc1cc(/C=C2\C(=N)N3N=C(S(C)(=O)=O)SC3=NC2=O)ccc1OC(=O)c1cccs1	21µM*	0%	6%	/	3%
Clc1cccc(Cl)c1CSc1nnc(-c2ccncc2)s1	15µM*	5%	14%	/	22%
Cn1cnnc1SCC(=O)Nc1ccc2nc(SCc3ccccc3)sc2c1	11µM*	?	?	-9%	3.5µM*
Cc1oc(S(=O)(=O)N2CCCCC2)cc1NC(=O)Nc1ccc(Cl)cc1	5%	-8%	-3%	/	-6%
